From PubChem BioAssay AID624352 (Sanford-Burnham Center for Chemical Genomics, 2012)
About 2,600 (0.72%) of roughly 360,000 compounds were called active.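 The calls were made as follows: active = inhibition of the luminescence signal of 40% or more relative to plate controls, in a single-dose primary screen at 18.75 µM; inactive = the rest.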 The list comes from a sample in which actives are over-represented; it also holds similar structures and randomly drawn compounds.

Test: blockers of HIF-2a driven luciferase – luminescence, 786-0 RCC cells, primary screen (AID 624352)
Conditions: 786-0 RCC cells HIF-2a reporter, overnight, at 18.8 µM, stronger effect = higher value

inhibition, inactive:
O=C(C1=C[C@H](c2coc3ccccc3c2=O)C[C@H](OCc2ccc(CO)cc2)O1)N1CCN(Cc2ccccc2)CC1 25%
O=C1Nc2cc(C(=O)N3CCC(N4CCCCC4)CC3)ccc2S/C1=C\c1ccccc1 -25.5%
CCOC(=O)c1c(C)[nH]c(C2=NNC(=NC(C)COC)SC2)c1C (stereo not drawn) -141%
O=C(CN1CCN(c2ccccn2)CC1)NCc1cccs1 4.32%
COc1ccc(C)cc1-n1nnnc1SCC(=O)c1cc(C)n(Cc2ccco2)c1C -49.1%
Cc1cc(NC(=O)COc2ccccc2C#N)no1 -198%
COc1ccc(OC)c(-c2c(=O)n(OCc3ccccc3Br)c3ccccc3[n+]2[O-])c1 23.8%
O=C(NCCC1=CCCCC1)c1ccc(Cl)c([N+](=O)[O-])c1 -91%
C[C@@H]1CN([C@@H](C)CO)C(=O)c2cccc(NS(=O)(=O)c3ccc(F)cc3)c2O[C@H]1CN(C)C(=O)NC1CCCCC1 -10.3%
OCCN1CCN(CCO)C1=S 9.5%
Cc1nc(C(=O)N2CCCC(C(=O)c3ccc(Cl)cc3)C2)cs1 (stereo not drawn) 3.92%
Cc1cccc(C)c1NC(=O)CNC(=O)c1c(C)nn(-c2ccccc2)c1C 0.612%
O=C(Nc1ccc(OCC(=O)N2CCOCC2)cc1)c1cc(F)c(F)cc1Cl -39.3%
CC1(C)OC(=O)C2=C(C[C@@H](C3CCCC3)O[C@@H]2c2ccc(Cl)cc2)O1 8.87%
CC(CC(=O)O)CC(=O)NNC(=O)c1cccc(Br)c1 (stereo not drawn) 15.7%
CC(=O)Nc1ccc(/C(C)=N/NC(=O)CN(c2ccccc2Br)S(C)(=O)=O)cc1 1.74%
CCN1CCN(C(=O)c2cc3cc4ccc(OC)cc4nc3s2)CC1 -78.9%
O=C(c1ccc2ccccc2n1)N1CCN(c2ccccc2Cl)CC1 -107%
COc1ccc(CCNS(=O)(=O)c2ccc(F)cc2)cc1OC 9.4%
O=C1CCC(=O)N(c2ccccc2)N1 9.24%
CC1(C(=O)NS(=O)(=O)Cc2cccc(Cl)c2)CCN1C(=O)Cc1ccccc1 (stereo not drawn) 12.1%
Cc1csc(NC(=O)CSc2ccc(-c3ccc(F)cc3)nn2)n1 -4.55%
C=CCOc1ccc(C(=O)Nc2ccccc2C(=O)N2CCCC2)cc1 -0.109%
CC(=O)Nc1c(-c2ccc(C)cc2)nc2ccc(Cl)cn12 4.44%
Cc1cc(Cl)c(S(=O)(=O)NCCC(=O)O)cc1OCC(N)=O 0.473%
Fc1ccc2c(c1)C(c1cccnc1)=NNC(c1cccs1)=N2 0.189%
CC(C)Cn1c(N)c(C(=O)COC(=O)C2CCCN2C(=O)c2cccs2)c(=O)n(C)c1=O (stereo not drawn) 4.33%
CC1(C)C2CCC13CS(=O)(=O)NC3C2 (stereo not drawn) 14.9%
N#Cc1ccc(OCC(=O)Nc2nc(-c3ccccn3)cs2)cc1 21.4%
O=C(NC(=S)Nc1ccc(Cl)cc1Cl)C1CC1 -294%
Cc1ccnc(NC(=O)CCNS(=O)(=O)c2ccc(C)c(C)c2)c1 -176%
O=C(COC(=O)c1cccc(Cl)c1)NC1CCCCCCC1 6.27%
COC(=O)c1cc(C(=O)NC(C)C2CC3CCC2C3)cc([N+](=O)[O-])c1 (stereo not drawn) 18.1%
CC(NCC(=O)Nc1ccccc1C(=O)NC1CC1)c1ccccc1Cl (stereo not drawn) 3.17%
COc1ccc(CNC(=O)COC(=O)c2sccc2C)cc1OC -10.1%
CCCn1c(C)cc(C(=O)COC(=O)c2c(C)nn(-c3ccccc3)c2C)c1C -28.6%
CCCCN(C(=O)CCNC(=O)NC12CC3CC(CC(C3)C1)C2)c1c(N)n(CCCC)c(=O)[nH]c1=O 4.48%
Oc1c(CN2CCOCC2)ccc(CN2CCOCC2)c1O 9.75%
COc1ccc(C(CNC(=O)c2ccc(S(=O)(=O)Nc3ccccc3F)cc2)N(C)C)cc1 (stereo not drawn) 4.08%
Nc1nc(Br)c2ccccc2c1-c1ccc(F)cc1 5.57%
Cn1c(=NC(=O)c2ccc3c(c2)OCCO3)sc2cc(S(C)(=O)=O)ccc21 -28.1%
O=C(O)c1ccc(N=NN2CCOCC2)cc1 10.1%
O=C(c1ccccc1)C(O)(CN1CCCCC1)c1ccccc1 (stereo not drawn) 13.3%
COc1ccc(CNc2c(CO)cnc3c2cnn3C)cc1 17.6%
Cc1ccc(CNC(=O)c2cccnc2Cl)cc1 2.18%
CCN(CC)S(=O)(=O)c1ccc(NC(=O)c2cnc(C)cn2)cc1 11%
CCCCCCCCCCOC(=O)C[N+](C)(C)CC1CCCCC1O (stereo not drawn) 7.58%
CCOc1ccccc1NC(=O)C1CCCN(S(=O)(=O)c2ccccc2)C1 (stereo not drawn) 6.68%
COc1cccc2c(O)cc(=O)n(C)c12 19.6%
CCCNC(=O)C1(C)CCCN(Cc2c(C)nn(-c3ccccc3)c2C)C1 (stereo not drawn) 6.85%
Cc1ccc(S(=O)(=O)NCC(=O)N(CC(=O)NCC2CCCO2)c2cccc(F)c2)cc1 (stereo not drawn) 8.25%
Cc1sc(NC(=S)NC(=O)c2cccs2)nc1-c1ccc(CC(C)C)cc1 -5.06%
Cc1nc(SCC(=O)c2ccccc2)c([N+](=O)[O-])[nH]1 8.52%
Cc1nc(N=C(N)N)nc2c(C)cccc12 15%
Cc1ccc2nc(-c3ccccc3)c(CC3CCCCC3)n2c1 -173%
CC(=O)c1cccc(-c2ccc(CN3C(CC(C)C)C(=O)N(Cc4cn(CC5CCCCC5)nn4)CCS3(=O)=O)cc2)c1 (stereo not drawn) 4.21%
COc1ccc(S(=O)(=O)N2CCN(C(=O)NC3CCCCC3)CC2)cc1 12.4%
c1ccc2cc(CCCc3cc4ccccc4cn3)ncc2c1 -39.5%
COc1cc(C(O)c2nc(-c3cccc(C(=O)O)c3)cs2)ccc1F (stereo not drawn) -9.8%
COc1ccc2nc(-c3ccccn3)ccc2c1 -77.1%
CC(=O)Nc1ccc(NC(=O)[C@@H](NC(=O)c2cccc(C)c2)C(C)C)cc1 4.88%
S=C(NC1CCCCC1)NN1CCOCC1 12.3%
CCOc1cccc(NC(=O)Cn2nc(-c3ccc4c(c3)OCCO4)ccc2=O)c1 3.02%
CC(=O)c1cccc(-c2cnc3c(NC=O)cc(-c4ccc(N(C)C)cc4)cn23)c1 -15.5%
Cn1c(=O)c2sccc2n(Cc2ccc(Br)cc2)c1=O 13.3%
Cc1cc(O)ccc1-c1cc(C(=O)NCc2cc(C(F)(F)F)cc(C(F)(F)F)c2)[nH]n1 15.8%
CCc1cc(CNC(=O)CC2C(=O)NCCN2Cc2ccccc2C(F)(F)F)on1 (stereo not drawn) 7.76%
O=[N+]([O-])c1ccc(C=Nc2ccc(Cl)cc2Cl)s1 -3.51%
O=C(O)C1C2C=CC(O2)C1C(=O)NCCc1cccc(Cl)c1 (stereo not drawn) -2.61%
O=C(c1cn(-c2ccccc2)nc1-c1cccnc1)N1CCN(S(=O)(=O)c2ccccc2F)CC1 9.12%
O=C(CS(=O)(=O)Cc1ccccc1)Nc1cccnc1 -1.93%
CCCC(C(=O)N1CCOCC1)N1C(=O)C2C3C=CC(C3)C2C1=O (stereo not drawn) 5.26%

inhibition, active:
COc1ccc(CC(N)c2csc(NC(=O)Nc3ccc(C(C)C)cc3)n2)cc1 (stereo not drawn) 91.1%
OCCN1CCN(C(=S)c2ccc(-c3ccccc3)cc2)CC1 88.1%
CC(C)(C)c1ccc(Oc2ccc(N)cc2)cc1 94.1%
COc1ccc(C(=O)/C=C/c2ccc(-c3ccccc3)cc2)cc1CSCC(=O)O 67.7%
O=C1/C(=C\c2ccc([N+](=O)[O-])cc2)CS(=O)(=O)C/C1=C/c1ccc([N+](=O)[O-])cc1 92.6%
CC[C@@H](C)[C@H](NC(=O)CCc1c(C)c2cc3c4c(oc3c(C)c2oc1=O)CCCC4)C(=O)O 56.9%
COc1cc(SC)ccc1C(=O)Nc1nc(C)cs1 77.6%
CCN1CCN(CCNC(=O)c2ccc3c(c2)NC(=O)/C(=C\c2cccc(Cl)c2)S3)CC1 90.6%
O=[N+]([O-])/C=C/c1ccc2c(ccn2Cc2ccccc2)c1 92.5%
COC(=O)Cc1[nH]n(-c2nc3ccccc3s2)c(=O)c1C(C)=Nc1ccc(OC)cc1 80.1%
Cc1ccsc1C(=O)OCC(=O)c1cc(C)n(CC2CCCO2)c1C (stereo not drawn) 64.7%
O=C1C(Cl)=C(Oc2ccccc2)C(=O)c2ccccc21 88.1%
O=C(O)c1cccc(N=NN2CCCCCC2)c1 42.7%
CCN(CC)S(=O)(=O)c1ccc(NC(=O)c2cccnc2Cl)c(NC(=O)c2cccnc2Cl)c1 86.1%
Cc1cccc(NC(=O)c2nc(S(=O)(=O)Cc3ccccc3)ncc2Cl)c1 86.7%
CN(c1ccc2nc3ccccc3c(=O)n2n1)C1CCCCC1 78.2%
Cc1ccc(CS(=O)(=O)c2ncc(Cl)c(C(=O)Nc3nnc(C)s3)n2)cc1 94.4%
COCC(C)n1c(C)cc(C(=O)COc2ccc(C)nc2[N+](=O)[O-])c1C (stereo not drawn) 50.6%
CCOc1cc(/C=C(/C#N)c2ccc(Cl)cc2)cc(Cl)c1OCC(=O)O 91.8%
CN1OC[C@@H]2CN(S(=O)(=O)c3cccc(C(F)(F)F)c3)[C@H](c3ccc(-c4cc5ccccc5o4)cc3)C[C@@H]21 50.8%
O=C(Oc1ccc(-c2nc(-c3ccccn3)no2)cc1)c1ccccc1 42.3%
